What all share (format): functional
The target of experiment [1] is Solute carrier family 2, facilitated glucose transporter member 1 (Homo sapiens) (UniProt P11166). As to the kind of experiment: ST_JUDE_LEISH: Cytotoxicity at 2uM final concentration against transgenic Leishmania Mexicana promastigotes LmGLUT1 that are glucose transport deficient and complemented with the human glucose transporter GLUT1. Activity is measured by DNA content using SYBR green in vitro.

Experiment [2] concerns the target Hexose transporter 1 (Plasmodium falciparum) (UniProt O97467). The experiment can be described thus: ST_JUDE_LEISH: Cytotoxicity at 2uM final concentration against transgenic Leishmania Mexicana promastigotes LmPfHT that are glucose transport deficient and complemented with the Plasmodium falciparum hexose transporter. Activity is measured by DNA content using SYBR green in vitro.

Experiment [3] has as its target Glucose transporter (Leishmania mexicana) (UniProt O61059). As to the kind of experiment: ST_JUDE_LEISH: Cytotoxicity at 2uM final concentration against transgenic Leishmania Mexicana promastigotes LmGT2 that are glucose transport deficient and complemented with the L. Mexicana glucose transporter 2. Activity is measured by DNA content using SYBR green in vitro.

Solute carrier family 2, facilitated glucose transporter member 1 (Homo sapiens), sequence (P11166 whole entry): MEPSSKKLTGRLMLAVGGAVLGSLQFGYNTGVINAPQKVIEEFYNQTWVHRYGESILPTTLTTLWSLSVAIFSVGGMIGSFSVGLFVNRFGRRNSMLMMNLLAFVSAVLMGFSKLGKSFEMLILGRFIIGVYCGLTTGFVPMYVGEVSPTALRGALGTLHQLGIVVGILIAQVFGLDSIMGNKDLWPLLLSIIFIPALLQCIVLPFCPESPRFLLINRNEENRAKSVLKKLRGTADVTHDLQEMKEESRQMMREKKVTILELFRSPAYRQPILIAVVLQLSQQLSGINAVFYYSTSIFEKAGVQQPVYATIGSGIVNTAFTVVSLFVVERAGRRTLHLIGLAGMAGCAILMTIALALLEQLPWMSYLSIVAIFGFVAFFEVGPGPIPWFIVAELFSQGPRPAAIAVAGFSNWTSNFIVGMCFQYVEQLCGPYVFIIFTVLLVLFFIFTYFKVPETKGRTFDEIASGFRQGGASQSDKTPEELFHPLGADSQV

Regarding `CCCNc1ccc(-c2cc(C(N)=O)c3[nH]cc(C4CCN(S(=O)(=O)CC)CC4)c3c2)cn1`, the values for the inhibition in experiment [1], in experiment [2] and in experiment [3] were 3.86%, 6.54% and 3.64%, respectively.

In the case of `Cc1ccccc1C1CCN(C2CCC(NC(=O)/C=C/c3cccc(F)c3)CC2)CC1` (centres undefined), the inhibition was 6.96% in experiment [1], 8.22% in experiment [2] and 7.51% in experiment [3].

Regarding `N#Cc1ccc(C(=O)Nc2ccc(Cl)c(N3CCN(CCc4ccccc4)CC3)c2)cc1`, the inhibition is 8.77% in experiment [1], 7.95% in experiment [2] and 7.85% in experiment [3].

In the case of `COc1cccc2c(Oc3ccccc3C)ccnc12`, the inhibition was -0.44% in experiment [1], -1.86% in experiment [2] and 0.33% in experiment [3].

Turning to `COCCn1ccc2c3c(N)nc(N)nc3ccc21`, the inhibition in experiment [1] stood at 0.38%; in experiment [2] it was 3.61%; in experiment [3], 2.26%.

With `O=C(Nc1ccc2c(c1)CCC2)c1nc(N2CCN(c3ccncc3)CC2)ccc1Cl`, the values for the inhibition in experiment [1], in experiment [2] and in experiment [3] were 1.84%, 1.86% and 1.75%, respectively.

Take `Cn1nc(-c2ccc(NC(=O)Nc3ccc4ccccc4c3)c(F)c2)c2cnc(NCCN3CCOCC3)nc21`: the inhibition in experiment [1] was found to be 5.52%; in experiment [2] it was 4.79%; in experiment [3], 1.17%.

On to `CCN(CC)CCNC(=O)c1ccc(NC(=O)c2oc3c(Cl)cccc3c2C)cc1`, for which the inhibition in experiment [1] came out at 12.1%; in experiment [2] it was 8.3%; in experiment [3], 7.44%.

Turning to `Cc1ccc2nc(C)cc(N/N=C/c3ccc([N+](=O)[O-])o3)c2c1`, the results for the inhibition in experiment [1], in experiment [2] and in experiment [3] were 14.9%, 12.8% and 9.98%, respectively.

`O=C(/C=C/c1ccc(Cl)c(Cl)c1)NCCCCCN1CCCN(C(=O)Nc2cccc(F)c2)CC1`: the inhibition stood at 0.1% in experiment [1], 0.29% in experiment [2] and 3.86% in experiment [3].

For the compound `COc1ccc(CCn2c(=N)c(C(=O)NC3CCCC3)cc3c(=O)n4ccccc4nc32)cc1`, the inhibition in experiment [1] was determined as 7.26%; in experiment [2], 9.43%; in experiment [3] it was 5.98%.

Consider `O=C(Nc1ccc(CC(=O)N2CCc3cc(Cl)c(N4CCN(C/C=C/c5ccccc5)CC4)cc32)cc1)Nc1cccc([N+](=O)[O-])c1`, for which the inhibition in experiment [1] was 1.73%; in experiment [2], 1.25%; in experiment [3], 1.93%.

Regarding `NS(=O)(=O)c1cccc(-c2ccc3c(O)ncnc3c2)c1`, the inhibition in experiment [1] worked out at 4.08%; in experiment [2], 3.82%; in experiment [3] it was 5.44%.

As for `COc1ccccc1/C=C/C(=O)NC1CCC(CCN2CCc3ccc(-c4cc(C)no4)cc3CC2)CC1` (centres undefined), the inhibition in experiment [1] came out at 3.11%; in experiment [2] it was 1.2%; in experiment [3], 9.56%.

With `CCCCCCOc1ccccc1C(=O)NCCOc1ccc(Cl)cc1`, the inhibition in experiment [1] is 3.58%; in experiment [2], -1.45%; in experiment [3], -1.97%.

For the compound `Cn1nccc1C(=O)NCCNCc1cccc(-c2ccc(-c3nc4ccccc4[nH]3)s2)c1`, the results for the inhibition in experiment [1], in experiment [2] and in experiment [3] were -0.55%, -0.8% and -1.72%, respectively.

As to `N=C(N)Nc1nc(-c2cccc(NC(=O)NCC(c3ccccc3)c3ccccc3)c2)cs1`, the inhibition in experiment [1] amounted to 0.2%; in experiment [2], 2.14%; in experiment [3], 0.5%.

Take `CCc1ccc(CN(CCCOc2cccc(CC(=O)NCc3c[nH]cn3)c2)Cc2ccc(-n3ccnc3)cc2)cc1`: the figures for the inhibition in experiment [1], in experiment [2] and in experiment [3] were 2.55%, 2.84% and 3.08%, respectively.

As for `N[C@@H](Cc1cc(I)c(Oc2ccc(O)c(C(=O)O)c2)c(I)c1)C(=O)O`, the values for the inhibition in experiment [1], in experiment [2] and in experiment [3] were 3.18%, 3.91% and 3.61%, respectively.

Consider `COc1ccc(C(=O)N2CCC(C(=O)NC(C)c3ccc(-n4ccnc4)cc3)CC2)c2ccccc12` (centres undefined), for which the inhibition in experiment [1] is -1.06%; in experiment [2] it was -0.1%; in experiment [3] it was -0.59%.

For the compound `O=C(NCCc1cccc(Cl)c1Cl)c1cnc(N2CCN(c3ccncc3)CC2)c(Cl)c1`, the inhibition in experiment [1] is 77.2%; in experiment [2], 81.6%; in experiment [3], 83.9%.

Consider `CCNC(=O)Nc1ccc(N(C)c2ccnc(NC3CC3)n2)cc1`, for which the inhibition in experiment [1] was 5.12%; in experiment [2] it was 3.87%; in experiment [3] it was 5.35%.

In the case of `Cc1csc(-c2nonc2NC(=O)COc2ccccc2C(C)C)n1`, the figures for the inhibition in experiment [1], in experiment [2] and in experiment [3] were 2.07%, -1.84% and 2.3%, respectively.

For `Cc1ccc(S(=O)(=O)N(CCCNCc2cccc(O)c2)c2ccccc2)cc1`, the inhibition is 9.85% in experiment [1], 6.1% in experiment [2] and 7.86% in experiment [3].

For `N#Cc1ccc(CN2CCCN(Cc3cccc(NC(=O)c4ccc(Cl)c(Cl)c4)c3)CC2)cc1`, the inhibition in experiment [1] is 9.73%; in experiment [2], 7.09%; in experiment [3] it was 9.89%.

On to `Cn1nc(-c2ccc(NC(=O)Nc3cc(C(F)(F)F)ccc3F)cc2)c2cnc(NCCc3c[nH]cn3)nc21`, for which the inhibition was found to be 3.35% in experiment [1], 3.29% in experiment [2] and 2.46% in experiment [3].

Take `COc1ccc(Nc2c3ccc(Cl)cc3nc3ccc(OC)cc23)cc1`: the inhibition in experiment [1] amounted to 2.45%; in experiment [2] it was 4.25%; in experiment [3], 0.01%.

As for `O=C(NCCCCN1CCC(c2ccc3c(c2OCCN2CCCC2=O)CCCC3)CC1)c1ccc(-c2ccc(C(F)(F)F)cc2)cc1`, the inhibition was -1.16% in experiment [1], 0.75% in experiment [2] and -0.45% in experiment [3].

On to `O=C(COc1ccc(Cl)c(Cl)c1)NCCCCCN1CCCN(C(=O)Nc2cc(Cl)cc(Cl)c2)CC1`, for which the inhibition in experiment [1] is 5.88%; in experiment [2], -0.58%; in experiment [3], 6.4%.

Turning to `CCCCN(CCCC)CCC(O)C(=Cc1ccc(Cl)cc1Cl)c1ccc(C(F)(F)F)cc1N` (centres undefined), the inhibition was -0.65% in experiment [1], 0.65% in experiment [2] and 0.7% in experiment [3].

For `Oc1ccc(CC2CCCN(c3nc(NCCCOc4ccccc4-c4ccccc4)nc(N4CCNCC4)n3)C2)cc1` (centres undefined), the inhibition in experiment [1] was -0.74%; in experiment [2] it was -1.72%; in experiment [3], -1.02%.

Take `Cc1cc(N2C(N)=NC(N)=NC2(C)C)ccc1Cl`: the inhibition is 0.08% in experiment [1], -0.81% in experiment [2] and -0.97% in experiment [3].

On to `CCCc1cc(N2CCC(N3CCCC3)CC2)nc(Nc2ccc(Cl)cc2)n1`, for which the inhibition in experiment [1] was -1.71%; in experiment [2] it was 2.3%; in experiment [3], 0.85%.

Usually inhibition stands for the change of the read-out against control, counted positive when it falls.
